The values below come from the supplement of paper PMC6805474.

For test [1], the system named is Schistosoma mansoni schistosomula (NMRI). The test can be described thus: phenotypic severity score (0-4); higher = more antischistosomal effect, active = 2 or more. Conditions: 10 µM.
Test [2] concerns Schistosoma mansoni schistosomula (Liberian). The test is described as follows: drug effect (1 - score/DMSO control score) (fraction); higher = more antischistosomal effect, active = 0.5 or more; extreme values may be limits of the assay. Conditions: 10 µM. In a few lines: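 A plate was valid only if its 0.1% DMSO wells averaged a score of at least 2. Those wells ran beside duplicate wells in which 50 Liberian-strain Schistosoma mansoni schistosomula each, transformed mechanically from cercariae and pre-incubated at least 12 h, met 10 µM compound in Medium 199 with 5% FCS at 37 °C, 5% CO2. Scoring was visual at 10× at 24, 48 and 72 h, from 3 (normal) to 0 (dead) in quarter-point steps. Drug effect was derived from the mean test-well score against the mean DMSO-well score, with negatives set to zero.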

Unmarked numbers belong to inactive results.
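Throughout, for phenotypic severity score (0-4): visual microscopic scoring of shape, motility and density changes versus 0.5% DMSO solvent controls, one point per descriptor, degeneracy or death scored 4, mean of duplicate wells.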

As to `CC1COC(Cn2cncn2)(c2ccc(Oc3ccc(Cl)cc3)cc2Cl)O1` (centres undefined), the phenotypic severity score in test [1] (24 h) is 2 (active); in test [1] (48 h), 1; in test [1] (72 h), 2 (active). Further, the drug effect was 0.136 in test [2] (24 h), 0.25 in test [2] (48 h) and 0.0727 in test [2] (72 h).

As to `CC1(C)OB(O)c2ccc(C3=NOC(c4cc(Cl)c(F)c(Cl)c4)(C(F)(F)F)C3)cc21` (centres undefined), the phenotypic severity score is 2 (active) in test [1] (24 h), 0 in test [1] (48 h) and 1 in test [1] (72 h). For the same compound, the drug effect in test [2] (24 h), in test [2] (48 h) and in test [2] (72 h) was 1 (active) throughout.

As to `Cc1nn(Cc2ccccc2)c(Cl)c1C(=O)NC1CCCCCC1`, the phenotypic severity score in test [1] (24 h) is 2 (active); in test [1] (48 h), 0; in test [1] (72 h), 0. Also, the drug effect in test [2] (24 h) is 0.0455; in test [2] (48 h), 0.05; in test [2] (72 h) it was 0.0727.

On to `O=C1O[C@@H](COc2ccon2)CN1c1cc(F)c(C2=CCN(Cc3ccccc3)CC2)c(F)c1`, for which the phenotypic severity score in test [1] (24 h), in test [1] (48 h) and in test [1] (72 h) was 0 in each case. Also, the drug effect in test [2] (24 h) is 0.1; in test [2] (48 h), 0.167; in test [2] (72 h), 0.25.

As to `CO/N=C(\C(=O)OC)c1ccccc1CO/N=C(\C)c1cccc(C(F)(F)F)c1`, the results for the phenotypic severity score in test [1] (24 h), in test [1] (48 h) and in test [1] (72 h) were 1, 0 and 0, respectively. Further, the drug effect in test [2] (24 h) is 0.05; in test [2] (48 h) it was 0.027; in test [2] (72 h) it was 0.152.

For `CCc1nn(C)c(C(=O)NCc2ccc(Oc3ccc(C)cc3)cc2)c1Cl`, the phenotypic severity score in test [1] (24 h) is 1; in test [1] (48 h), 1; in test [1] (72 h), 2 (active). Also, the values for the drug effect in test [2] (24 h), in test [2] (48 h) and in test [2] (72 h) were 0.364, 0.55 (active) and 0.455, respectively.

In the case of `Cc1nn(C)c(C)c1NS(=O)(=O)c1c(Cl)cc(-c2ccnc(N3CCNCC3)c2)cc1Cl`, the phenotypic severity score in test [1] (24 h), in test [1] (48 h) and in test [1] (72 h) was 0 throughout. The values for the drug effect in test [2] (24 h), in test [2] (48 h) and in test [2] (72 h) were 0.15, 0.0811 and 0.152, respectively.

With `CO[C@@H]1CN(c2ccc(C#CC3(O)CN4CCC3CC4)c(Cc3ccccc3)n2)C[C@H]1O` (some centres undefined), the phenotypic severity score in test [1] (24 h), in test [1] (48 h) and in test [1] (72 h) was 0 throughout. Further, the drug effect in test [2] (24 h) was below 0; in test [2] (48 h), below 0; in test [2] (72 h), 0.111.

In the case of `CC(C)(C)C(O)C(Oc1ccc(-c2ccccc2)cc1)n1cncn1` (centres undefined), the phenotypic severity score is 1 in test [1] (24 h), 0 in test [1] (48 h) and 0 in test [1] (72 h). Besides, the results for the drug effect in test [2] (24 h), in test [2] (48 h) and in test [2] (72 h) were 0.0909, 0.15 and 0.127, respectively.

For `Cc1cccc(C(=O)Nc2ccnc(N(C)C3CCN(CC(C)C)CC3)c2)c1`, the phenotypic severity score in test [1] (24 h), in test [1] (48 h) and in test [1] (72 h) was 0 each time. The drug effect is 0.1 in test [2] (24 h), 0.243 in test [2] (48 h) and 0.212 in test [2] (72 h).

Take `Nc1c2c(nc3sc4c(c13)CCCC4)CCCC2`: the phenotypic severity score in test [1] (24 h), in test [1] (48 h) and in test [1] (72 h) was 4 (active) each time. In addition, the drug effect is 0.545 (active) in test [2] (24 h), 0.8 (active) in test [2] (48 h) and 0.564 (active) in test [2] (72 h).

With `Cc1cc(C2=NOC(c3cc(Cl)c(F)c(Cl)c3)(C(F)(F)F)C2)ccc1C(=O)NCc1ccc2c(c1)C(C)(C)OB2O` (centres undefined), the phenotypic severity score in test [1] (24 h), in test [1] (48 h) and in test [1] (72 h) was 0 in each case. Also, the drug effect in test [2] (24 h) is 0.2; in test [2] (48 h), 0.135; in test [2] (72 h), 0.167.

For `O=C1O[C@@H](CO)CN1c1cc(F)c(C2=CCN(Cc3ccccc3)CC2)c(F)c1`, the phenotypic severity score was 0 in test [1] (24 h), 0 in test [1] (48 h) and 2 (active) in test [1] (72 h). Further, the drug effect was 0.05 in test [2] (24 h), 0.111 in test [2] (48 h) and 0.188 in test [2] (72 h).

Consider `CO/C=C(/C(=O)OC)c1ccccc1Oc1cc(Oc2ccccc2C#N)ncn1`, for which the phenotypic severity score in test [1] (24 h), in test [1] (48 h) and in test [1] (72 h) was 0 throughout. Further, the drug effect in test [2] (24 h) is 0.05; in test [2] (48 h), 0.027; in test [2] (72 h), 0.111.
